Data published in PubChem BioAssay.
Calls of active or inactive are those of the source.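 Rule for the calls, unless noted: active = compound raising the membrane signal above positive-control mean plus 3 SD in both repeats, and a primary screen hit; inactive = the rest.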

Target: Short transient receptor potential channel 6 (Mus musculus) (UniProt Q61143)
Assay: TRPC6 potentiation by TRPC4 potentiator hits, confirmation, selectivity assay for TRPC4 potentiator project, HEK293 cells, membrane potential dye, duplicate (AID 434952)
Conditions: HEK293 TRPC6, membrane potential dye fluorescence, at 10 µM, maximal acetylcholine added after compound; hits give high values

Short transient receptor potential channel 6 (Mus musculus), sequence (Q61143 whole entry, looked up): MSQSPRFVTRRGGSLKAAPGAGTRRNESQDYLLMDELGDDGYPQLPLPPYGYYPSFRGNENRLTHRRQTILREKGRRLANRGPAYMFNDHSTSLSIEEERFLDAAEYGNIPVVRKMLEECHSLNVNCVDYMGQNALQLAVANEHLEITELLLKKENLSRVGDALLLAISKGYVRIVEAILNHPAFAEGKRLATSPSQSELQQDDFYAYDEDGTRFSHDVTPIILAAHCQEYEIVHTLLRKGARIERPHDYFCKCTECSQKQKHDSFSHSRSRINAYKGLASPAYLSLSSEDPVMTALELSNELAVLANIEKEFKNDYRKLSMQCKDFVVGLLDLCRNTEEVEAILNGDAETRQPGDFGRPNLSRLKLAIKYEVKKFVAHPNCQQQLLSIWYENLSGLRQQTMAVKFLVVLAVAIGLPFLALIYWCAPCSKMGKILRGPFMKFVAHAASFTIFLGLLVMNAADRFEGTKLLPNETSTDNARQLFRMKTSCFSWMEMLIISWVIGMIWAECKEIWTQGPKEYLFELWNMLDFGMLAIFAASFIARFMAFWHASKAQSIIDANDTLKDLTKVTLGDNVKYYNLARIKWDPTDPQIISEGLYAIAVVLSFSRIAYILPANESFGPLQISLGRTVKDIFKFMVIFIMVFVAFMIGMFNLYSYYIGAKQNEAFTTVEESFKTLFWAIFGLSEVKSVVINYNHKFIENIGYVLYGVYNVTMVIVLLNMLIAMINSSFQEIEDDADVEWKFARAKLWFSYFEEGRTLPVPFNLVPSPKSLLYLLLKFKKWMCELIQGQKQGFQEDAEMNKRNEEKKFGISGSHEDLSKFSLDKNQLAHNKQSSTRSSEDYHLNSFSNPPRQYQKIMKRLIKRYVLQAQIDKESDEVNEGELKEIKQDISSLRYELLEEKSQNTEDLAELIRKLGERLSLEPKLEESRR

Row | Structure (SMILES) | outcome
1 | CN1CCC(CNC(=O)Nc2ccccc2)(c2ccccc2)CC1 | inactive
2 | Cc1ccc(C)c(OCCCCCn2ccnc2)c1 | inactive
3 | CN(C)C(CNC(=O)c1ccc2ccccc2n1)c1ccccc1 (stereo not given) | inactive
4 | CCn1cc(CN2CCC(n3nccc3NC(=O)CCOc3ccccc3)CC2)cn1 | inactive
5 | CCOC(=O)C1(CCOc2ccccc2)CCN(Cc2cnc(C)s2)CC1 | inactive
6 | CCN1CCN(c2ccc(S(=O)(=O)N3CCOCC3)cc2NC(=O)C(C)Oc2cccc(Cl)c2)CC1 (stereo not given) | inactive
7 | CN(CCc1nc2ccc(Cl)cc2[nH]1)Cc1nc(CC2CC2)no1 | inactive
8 | COc1ccccc1CCC(=O)Nc1cc(S(=O)(=O)N2CCCCC2)ccc1N1CCN(C)CC1 | inactive
9 | CCCCC(=O)NNC(=S)NC(=O)c1ccc(C)cc1 | inactive
10 | Cc1ccc(C2N(c3ccc(Cl)c(Cl)c3)C(=O)C3CCCN32)o1 (stereo not given) | inactive
11 | COc1ccccc1N1CCN(C(c2cccs2)C(C)NC(=O)c2cccs2)CC1 (stereo not given) | inactive
12 | O=C(Nc1nnc(-c2ccccc2Cl)o1)c1nc2ccccc2s1 | inactive
13 | CCOC(=O)C1(CC2CCCCO2)CCN(Cc2c(C)cc(C)cc2-n2cccn2)CC1 (stereo not given) | inactive
14 | Cc1ccccc1OCC(=O)NNC(=S)NC(=O)c1ccco1 | inactive
15 | Cc1ccc(C2(O)CN(c3ccccc3C)C3=[N+]2CCS3)cc1 (stereo not given) | inactive
16 | Cc1ccccc1C(=O)NNC(=S)NC(=O)c1ccccc1 | inactive
17 | Cc1ccc(C(=O)NC(=S)NNC(=O)c2ccccc2)cc1 | inactive
18 | Fc1ccc(-c2nnc(CN3CCN(c4ncc(C(F)(F)F)cc4Cl)CC3)o2)cc1 | inactive
19 | CNCCCOc1ccc2c(c1)CCC2 | inactive
20 | CCN(CCCNS(=O)(=O)c1cc(-c2cc(C)no2)ccc1C)Cc1ccccc1 | inactive

Row | Structure (SMILES) | outcome
21 | CCOC(=O)c1oc2ccc(OC)cc2c1NC(=O)CN1CCN(C)CC1 | inactive
22 | COc1ccc(C(CNC(=O)c2cc(SC)ccc2Cl)N(C)C)cc1 (stereo not given) | inactive
23 | O=C(NCCc1ccccn1)C(F)(F)C(F)(F)C(F)(F)C(F)(F)C(F)(F)C(F)F | inactive
24 | CCCCCSc1nnc2c(n1)OC(c1cccn1C)N(C(C)=O)c1ccccc1-2 (stereo not given) | inactive
25 | COc1ccc(-c2cc(C#N)nc(N3CCNCC3)n2)cc1 | inactive
26 | Cc1ccccc1NC(=S)NCCc1ccccn1 | inactive
27 | Cn1c(CN2CCN(c3cccc(Cl)c3)CC2)nc2ccccc21 | inactive
28 | O=C(Cn1c(-c2ccccc2)c[n+]2ccsc12)c1ccc(Br)cc1 | inactive
29 | CCn1c(N2CCN(Cc3ccc([N+](=O)[O-])cc3)CC2)nc2ccccc21 | inactive
30 | CN(C)C(CNC(=S)Nc1ccc(F)cc1)c1cccnc1 (stereo not given) | inactive
31 | COc1ccc(C(=O)NC(=S)NNC(=O)c2c(-c3ccccc3)noc2C)cc1OC | inactive
32 | CC1CC(C)CN(CCCNC(=O)COc2cc(=O)n(C)c3ccccc23)C1 (stereo not given) | inactive
33 | CN(C)CCCN(C(=O)c1ccc(C(=O)c2ccccc2)cc1)c1nc2ccc(F)cc2s1 | inactive
34 | CCCCN(CC)CCNC(=O)c1cc2cc3ccc(Cl)cc3nc2o1 | inactive
35 | COc1ccc(C(=O)NC(=S)NNC(=O)CCc2ccccc2)cc1 | inactive
36 | CCN(CC)CCSc1nc2ccc(OC)cc2[nH]1 | inactive
37 | Cc1ccc(C)c(OCCCCn2ccnc2)c1 | inactive
38 | Cc1nc(/N=C(\N)NC(=O)NC2CCCCC2)nc2ccccc12 | inactive
39 | COC(=O)[C@@]1(Cc2ccc(F)cc2)[C@H]2c3cc(C(=O)N(C)C)n(CCc4ccccn4)c3C[C@H]2CN1C(=O)c1ccccc1 | inactive
40 | O=C(CNS(=O)(=O)c1ccc2ccccc2c1)NCCc1ccccn1 | inactive

Target: Short transient receptor potential channel 4 (Mus musculus) (UniProt Q9QUQ5)
Assay: calcium flux activators in TRPC4/5HT1a cells, counter-screen for TRPC4 activator project, cell-based, second counter screen, HEK293 TRPC4/5HT1a, Fluo-4 (AID 434977;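 active = calcium signal rise above buffer-control mean plus 5 SD in both duplicates, and also a hit in the primary screen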;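 for activation: plate controls were assay buffer for no effect and maximal serotonin response for full effect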)
Conditions: Fluo-4 calcium flux, at 10 µM; hits give high values

Row | Structure (SMILES) | outcome | activation
41 | CN1CCC(CNC(=O)Nc2ccccc2)(c2ccccc2)CC1 | inactive | –
42 | Cc1ccc(C)c(OCCCCCn2ccnc2)c1 | – | 25.7% (active)
43 | CN(C)C(CNC(=O)c1ccc2ccccc2n1)c1ccccc1 (stereo not given) | inactive | –
44 | CCn1cc(CN2CCC(n3nccc3NC(=O)CCOc3ccccc3)CC2)cn1 | inactive | –
45 | CCOC(=O)C1(CCOc2ccccc2)CCN(Cc2cnc(C)s2)CC1 | – | 5.79% (active)
46 | CCN1CCN(c2ccc(S(=O)(=O)N3CCOCC3)cc2NC(=O)C(C)Oc2cccc(Cl)c2)CC1 (stereo not given) | – | 11.3% (active)
47 | CN(CCc1nc2ccc(Cl)cc2[nH]1)Cc1nc(CC2CC2)no1 | – | 23.4% (active)
48 | COc1ccccc1CCC(=O)Nc1cc(S(=O)(=O)N2CCCCC2)ccc1N1CCN(C)CC1 | – | 32.8% (active)
49 | CCCCC(=O)NNC(=S)NC(=O)c1ccc(C)cc1 | – | 15% (active)
50 | Cc1ccc(C2N(c3ccc(Cl)c(Cl)c3)C(=O)C3CCCN32)o1 (stereo not given) | – | 13.8% (active)
51 | COc1ccccc1N1CCN(C(c2cccs2)C(C)NC(=O)c2cccs2)CC1 (stereo not given) | inactive | –
52 | O=C(Nc1nnc(-c2ccccc2Cl)o1)c1nc2ccccc2s1 | – | 91.4% (active)
53 | CCOC(=O)C1(CC2CCCCO2)CCN(Cc2c(C)cc(C)cc2-n2cccn2)CC1 (stereo not given) | inactive | –
54 | Cc1ccccc1OCC(=O)NNC(=S)NC(=O)c1ccco1 | – | 42.5% (active)
55 | Cc1ccc(C2(O)CN(c3ccccc3C)C3=[N+]2CCS3)cc1 (stereo not given) | inactive | –
56 | Cc1ccccc1C(=O)NNC(=S)NC(=O)c1ccccc1 | – | 121% (active)
57 | Cc1ccc(C(=O)NC(=S)NNC(=O)c2ccccc2)cc1 | – | 72.6% (active)
58 | Fc1ccc(-c2nnc(CN3CCN(c4ncc(C(F)(F)F)cc4Cl)CC3)o2)cc1 | – | 23.8% (active)
59 | CNCCCOc1ccc2c(c1)CCC2 | – | 16.2% (active)
60 | CCN(CCCNS(=O)(=O)c1cc(-c2cc(C)no2)ccc1C)Cc1ccccc1 | – | 68.6% (active)

Row | Structure (SMILES) | outcome | activation
61 | CCOC(=O)c1oc2ccc(OC)cc2c1NC(=O)CN1CCN(C)CC1 | – | 12.8% (active)
62 | COc1ccc(C(CNC(=O)c2cc(SC)ccc2Cl)N(C)C)cc1 (stereo not given) | inactive | –
63 | O=C(NCCc1ccccn1)C(F)(F)C(F)(F)C(F)(F)C(F)(F)C(F)(F)C(F)F | – | 46% (active)
64 | CCCCCSc1nnc2c(n1)OC(c1cccn1C)N(C(C)=O)c1ccccc1-2 (stereo not given) | – | 18% (active)
65 | COc1ccc(-c2cc(C#N)nc(N3CCNCC3)n2)cc1 | inactive | –
66 | Cc1ccccc1NC(=S)NCCc1ccccn1 | – | 56.5% (active)
67 | Cn1c(CN2CCN(c3cccc(Cl)c3)CC2)nc2ccccc21 | inactive | –
68 | O=C(Cn1c(-c2ccccc2)c[n+]2ccsc12)c1ccc(Br)cc1 | inactive | –
69 | CCn1c(N2CCN(Cc3ccc([N+](=O)[O-])cc3)CC2)nc2ccccc21 | – | 22% (active)
70 | CN(C)C(CNC(=S)Nc1ccc(F)cc1)c1cccnc1 (stereo not given) | inactive | –
71 | COc1ccc(C(=O)NC(=S)NNC(=O)c2c(-c3ccccc3)noc2C)cc1OC | – | 24.4% (active)
72 | CC1CC(C)CN(CCCNC(=O)COc2cc(=O)n(C)c3ccccc23)C1 (stereo not given) | – | 23.2% (active)
73 | CN(C)CCCN(C(=O)c1ccc(C(=O)c2ccccc2)cc1)c1nc2ccc(F)cc2s1 | inactive | –
74 | CCCCN(CC)CCNC(=O)c1cc2cc3ccc(Cl)cc3nc2o1 | – | 18.8% (active)
75 | COc1ccc(C(=O)NC(=S)NNC(=O)CCc2ccccc2)cc1 | – | 61.1% (active)
76 | CCN(CC)CCSc1nc2ccc(OC)cc2[nH]1 | – | 31.6% (active)
77 | Cc1ccc(C)c(OCCCCn2ccnc2)c1 | – | 14.7% (active)
78 | Cc1nc(/N=C(\N)NC(=O)NC2CCCCC2)nc2ccccc12 | – | 36.2% (active)
79 | COC(=O)[C@@]1(Cc2ccc(F)cc2)[C@H]2c3cc(C(=O)N(C)C)n(CCc4ccccn4)c3C[C@H]2CN1C(=O)c1ccccc1 | inactive | –
80 | O=C(CNS(=O)(=O)c1ccc2ccccc2c1)NCCc1ccccn1 | inactive | –
